Experimental data published in ChEMBL document CHEMBL3988442, “University of Dundee, Small-Polar-MMV Screening Library” (2021).
About 30 (0.04%) of roughly 69,000 compounds showed an effect of 50% or more. What follows is part of a selection rich in strong results, with near analogues and random picks from the rest.

What follows are molecules tested against T1, Histidine--tRNA ligase (Trypanosoma cruzi (strain CL Brener)) (UniProt Q4DA54) (assay: Trypanosoma cruzi histidyl tRNA synthetase (Tc-HisRS)). Conditions: 30 µM.
T1 sequence (whole entry): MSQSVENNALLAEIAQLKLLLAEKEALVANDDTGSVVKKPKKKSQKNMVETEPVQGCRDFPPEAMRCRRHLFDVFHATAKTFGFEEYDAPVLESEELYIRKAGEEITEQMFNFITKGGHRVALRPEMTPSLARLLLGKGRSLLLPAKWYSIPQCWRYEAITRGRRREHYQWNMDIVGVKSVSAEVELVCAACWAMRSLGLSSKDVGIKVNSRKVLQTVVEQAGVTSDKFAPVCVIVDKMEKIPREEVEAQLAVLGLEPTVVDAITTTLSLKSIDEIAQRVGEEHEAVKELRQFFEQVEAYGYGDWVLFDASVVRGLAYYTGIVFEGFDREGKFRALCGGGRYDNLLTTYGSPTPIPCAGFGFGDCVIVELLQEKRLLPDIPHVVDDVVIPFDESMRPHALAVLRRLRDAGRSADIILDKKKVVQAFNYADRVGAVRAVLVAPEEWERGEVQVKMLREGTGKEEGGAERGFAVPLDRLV
Assay type: functional
Set-up: scale not given: direction of the effect not stated beside the values

In order of falling Percent Effect:
1. O=C(NCc1cnn2cccnc12)c1cccc(CC2CCNCC2)c1  85.5%
2. COc1ccc(OC)c(C2CC(=O)Nc3nc(N4CCOCC4)sc32)c1 (stereo not drawn)  75.8%
3. COc1ccc(C2CC(=O)Nc3nc(N4CCOCC4)sc32)c(OC)c1 (stereo not drawn)  72%
4. CC1CCN(c2ccc(C(=O)N3CCCC3c3ccc[nH]3)cn2)CC1 (stereo not drawn)  66.8%
5. O=C(O)c1cncc(Cc2ccc(F)cc2)c1  62.8%
6. CN(CC1CC1)c1ccc2ccc(C(=O)NCCc3ccccc3)cn12  51.4%
7. NCC1CCN(C2CCN(c3ccc(-c4ccco4)cc3)CC2)C1 (stereo not drawn)  50.6%
8. NC1CCN(C2CCN(c3ccc(-c4ccco4)cc3)CC2)CC1  43.5%
9. CNC1CCN(C2CCN(c3ccc(-c4ccco4)cc3)CC2)CC1  35.3%
10. c1cnc(N2C[C@@H]3COC[C@]3(COCC3CCCC3)C2)nc1  14.3%
11. O=C(C1CCOCC1)N1C[C@H]2CCC[C@@]2(COc2cccnc2)C1  12.8%
12. O=C(C1CCC1)N1CC[C@@H]2CN(Cc3cccnc3)S(=O)(=O)[C@@H]2CC1  11.6%
13. CCn1ncnc1C1CC(=O)NCc2nc(N3CCOCC3)sc21 (stereo not drawn)  9.45%
14. NC(=O)c1ccc(OCC(=O)N2CCCC2c2ccc[nH]2)cc1 (stereo not drawn)  9.13%
15. CCn1ncc(CN2C[C@@H]3CCCN3C[C@@H]2CCSC)c1C  8.99%
16. COc1ccc(OC)c(C2CCN(CC(C)(C)N3CCOCC3)C2)c1 (stereo not drawn)  8.29%
17. O=C(Nc1cccnc1)[C@H]1CO[C@H]2CCN(c3ncc(F)cn3)C[C@H]2C1  8.11%
18. O=C1[C@H]2CC[C@H](CN(Cc3nnc(C4CC4)o3)C2)N1Cc1cscn1  8%
19. COc1ccc(C(C)C)cc1C1CC(=O)NCc2nc(N(C)C)sc21 (stereo not drawn)  7.85%
20. O=C(CO[C@@H]1CC[C@H]2[C@H]1OCCN2Cc1ccccn1)N1CCCC1  7.53%
21. O=C(c1ccnnc1)N1CC[C@H]2C[C@H](c3ccncn3)O[C@@H]2C1  7.44%
22. Cc1ccc(N2CCN(C(=O)CN3C[C@@H]4CC[C@H]3C4)CC2=O)cc1  6.47%
23. CCOC(=O)[C@]12CCCN(Cc3nccs3)C[C@H]1CN(S(C)(=O)=O)C2  6.45%
24. O=C1C[C@H]2[C@@H](CCN2C(=O)Cc2cccs2)N1CC1CC1  5.83%
25. CN1CCC(NC(=O)[C@H]2CC[C@@H]3[C@@H](CCN3c3ncccn3)O2)CC1  5.75%
26. O=C(O)c1cncc(Cc2cccc(F)c2)c1  5.64%
27. Cc1ccc(C(=O)N2CCO[C@H]3[C@@H](OCc4ccccn4)CC[C@@H]32)o1  5.43%
28. O=C(c1ccccn1)N1C[C@@H]2CC[C@H](C1)N(C(=O)CCc1cccs1)C2  5.02%
29. Cn1cc(C(=O)N[C@H]2CN(S(C)(=O)=O)[C@@H]3CCCO[C@H]23)cn1  4.9%
30. CS(=O)(=O)N1C[C@H]2C[C@H](C(=O)N3CCOCC3)[C@@H](C1)O2  4.85%
31. CN(C)C(=O)COC[C@]12COC[C@H]1CN(Cc1ccccc1)C2  4.67%
32. Cc1ccsc1C(=O)N1C[C@@H]2CN(Cc3ccoc3)CCO[C@@H]2C1  3.87%
33. CC1CCN(c2ccc(C(=O)N3CCCC3c3nncn3C)cn2)CC1 (stereo not drawn)  3.87%
34. CC/N=c1/c(NC(=O)C2CC2)c(O)oc2ccccc12  3.51%
35. CC(C)NC(=O)[C@H]1C[C@@H]2[C@@H](C1)OCCN2Cc1cccs1  3.48%
36. Cc1noc(C)c1CN1C(=O)[C@H]2CC[C@@H]1CN(Cc1ccc(Cl)cc1)C2  3.17%
37. CC(=O)N1C[C@@H]2CC[C@H](C1)N(S(=O)(=O)c1ccc(F)cc1Cl)C2  3%
38. c1cc(CN2C[C@@H]3OCCN(CC4CCCO4)[C@@H]3C2)co1 (stereo partly drawn)  2.94%
39. CC(C)(O)CCc1cccc(C(=O)NCc2cnn3cccnc23)c1  1.82%
40. CCOC(=O)[C@]12CCCN(Cc3ccco3)C[C@H]1CN(S(C)(=O)=O)C2  1.68%
41. Cn1cc(CN2CC[C@H]3C[C@H](c4nc(C5CC5)cs4)O[C@@H]3C2)cn1  1.67%
42. CC(C)Cn1cncc1CNC(=O)c1cccc(CC2CCNCC2)c1  1.62%
43. CCN1CCN(S(=O)(=O)N2CCc3ccccc3C2)[C@H]2CS(=O)(=O)C[C@H]21  1.32%
44. CCOC(=O)[C@@H]1CN2CCNC[C@@H]2[C@H]1c1ccccc1  1.12%
45. CC(C)C(=O)N1CC[C@@H]2CN(Cc3ccncc3)S(=O)(=O)[C@@H]2CC1  1.07%
46. CCN1CCO[C@@H]2CN(C(=O)NCc3ccccc3)CC[C@@H]2C1  1.06%
47. Cc1ccccc1C(=O)N1CC[C@@H]2CN(c3ncccn3)CCO[C@@H]2C1  0.98%
48. COc1cc(N2CC[C@H]3O[C@@H](C(=O)NC4CCCC4)CC[C@H]32)ncn1  0%
49. O=C(O)c1cncc(Cc2ccccc2F)c1  -0.376%
50. Cn1ccnc1CN1C[C@H]2CN(S(=O)(=O)c3ccccc3)CCN2C1=O  -1.49%
51. COc1ccc(C2CC(=O)Nc3nc(N4CCOCC4)sc32)cc1 (stereo not drawn)  -2.48%
52. Cc1ccc(CN2CCC[C@]3(C(=O)O)CN(CC4CC4)C[C@@H]3C2)s1  -3.17%
53. CCN1C(=O)COC[C@@H]1[C@H](O)c1ccc(NC(=O)COC)cc1  -5.47%
